# Screening results from PubChem BioAssay.
# In the library only some 3.3% were active in any assay of this set; here they are far more common.
# TPT1 inhibitor – Candida albicans TPT1 enzyme inhibitors, primary screen, biochemical, fluorescence polarization | recombinant caTPT1, FP RNA substrate dephosphorylation | inhibition, % at 5 µM | 300,000 tested, 0.81% active;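 active means inhibition above the mean of all tested compounds plus 3 SD, set per screening campaign, cut at about 24% in these data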
# PHOSPHO1 inh – PubChem AID 1565. recombinant PHOSPHO1, absorbance phosphatase assay. Phosphoethanolamine/phosphocholine phosphatase (Homo sapiens), Q8TCT1. 290,000 tested, 1.1% active. inhibition, % at 13.3 µM; in the data active means inhibition above about 60%
# Target sequence (Q8TCT1 whole entry, looked up): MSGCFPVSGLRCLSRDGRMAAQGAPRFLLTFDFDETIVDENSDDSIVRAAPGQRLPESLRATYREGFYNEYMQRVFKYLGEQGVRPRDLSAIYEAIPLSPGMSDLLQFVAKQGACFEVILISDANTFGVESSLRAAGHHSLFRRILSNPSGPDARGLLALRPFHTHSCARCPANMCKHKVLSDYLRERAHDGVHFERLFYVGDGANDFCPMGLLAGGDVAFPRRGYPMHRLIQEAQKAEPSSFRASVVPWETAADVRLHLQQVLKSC
# HNF4A DNA FP – change in binding of human HNF4A to DNA, primary screen, biochemical, fluorescence polarization, FITC-DNA | 360,000 tested, 0.3% active | AID 1224865, 2016 | Hepatocyte nuclear factor 4-alpha (Homo sapiens), P41235 | 1 h | activity change, % at 10 µM; in the data active means activity change above about 30%, passing the limit was not always enough
# Fh CTSL1 inh – Fasciola hepatica cathepsin L1 inhibitors, primary screen, counter-screen for PFM18AAP inhibitor project, biochemical, QFRET, fluorogenic peptide substrate; inhibition, % at 5.96 µM; 300,000 tested, 0.49% active; recombinant F. hepatica cathepsin L1, Z-Leu-Arg-MCA fluorescence; AID 1906, 2009;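 active means inhibition above the mean of all tested compounds plus 3 SD, set per screening campaign, cut at about 17% in these data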
# CendR NRP1 mod – modulators of CendR peptide binding to NRP-1, primary screen, biochemical, fluorescence polarization, uHTS. Neuropilin-1 (Homo sapiens), O14786. FAM-RPARPAR peptide binding to NRP-1. inhibition, % at 25 µM. 360,000 tested, 0.85% active. AID 602438, 2012;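 active means inhibition or corrected inhibition above about 18%, plus a signal ratio from 0.5 to 1.5, limit read from the data, passing the limit was not always enough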
# Rpn11 inh – Rpn11 (PSMD14) deubiquitinase inhibitors, primary screen, biochemical, fluorescence polarization, uHTS; 26S proteasome non-ATPase regulatory subunit 14 (Homo sapiens), O00487; AID 588493, 2011; 360,000 tested, 0.59% active; human 26S proteasome, Ub4-pepOG fluorescence polarization; 20S core pre-blocked with epoxomicin; inhibition, % at 20 µM;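 active means inhibition at 20 µM, scaled to each plate's controls, above about 33%, limit read from the data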
# Target sequence (O00487 whole entry, looked up): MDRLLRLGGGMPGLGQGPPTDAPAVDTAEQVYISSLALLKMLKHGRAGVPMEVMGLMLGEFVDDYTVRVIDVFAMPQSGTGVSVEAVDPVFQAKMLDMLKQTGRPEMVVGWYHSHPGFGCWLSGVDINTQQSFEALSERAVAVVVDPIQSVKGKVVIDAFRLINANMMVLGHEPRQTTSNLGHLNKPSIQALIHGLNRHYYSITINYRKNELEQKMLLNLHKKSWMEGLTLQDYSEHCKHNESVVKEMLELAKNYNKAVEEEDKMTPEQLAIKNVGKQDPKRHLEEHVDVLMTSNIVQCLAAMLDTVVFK
# Numbers stand for hits; 0 = inactive; - = not tested or not shown; ! = not confirmed by another sample.
SMILES,TPT1 inhibitor,PHOSPHO1 inh,HNF4A DNA FP,Fh CTSL1 inh,CendR NRP1 mod,Rpn11 inh
O=C(O)c1cccc(N2C(=O)c3cc([N+](=O)[O-])cc4cc([N+](=O)[O-])cc(c34)C2=O)c1,0,0,0,0,26,0
CN1CCN(NC(=O)c2cn(-c3ccccc3)nc2-c2cccc(Br)c2)CC1,0,0,46.0,0,0,0
C=CCn1c(CSc2ccc(C)cc2)n[nH]c1=S,0,0,0,0,0,0
COc1ccc(CCCc2nnc(SCC(=O)Nc3ccc(C)c(C)c3)o2)cc1,0,85,0,0,0,0
O=c1[nH]c2ccc(N/C(=N/S(=O)(=O)c3ccccc3)c3ccccc3)cc2[nH]1,0,0,0,0,21,0
COc1ccc(C)cc1NC(=O)CCCN1C(=S)NC(C)(C)CC1C (centres undefined),0,0,0,0,0,0
O=C(CN1C(=O)C2C3C=CC(C3)C2C1=O)Nc1ccc(F)cc1 (centres undefined),0,0,0,0,0,0
S=c1[nH]nc(C2COc3ccccc3O2)o1 (centres undefined),0,96,0,0,0,0
CN1/C(=C/C(=O)C2CCC2)Sc2ccccc21,0,0,0,0,0,0
COc1cccc2cc(C(C)N(CCCN3CCOCC3)C(=S)Nc3cccc(C)c3)oc12 (centres undefined),0,0,0,0,39,0
Cc1ccc(CN2C(=O)CCC2(C)c2nnnn2-c2c(C)cccc2C)cc1 (centres undefined),-,-,0,-,0,-
CCOC(=O)/C(C#N)=C/c1c(N2CCN(C)CC2)nc2c(C)cccn2c1=O,-,0,0,-,0,0
CC(NC(=O)CSCc1ccccc1Br)c1ccccc1 (centres undefined),0,0,0,0,0,0
COc1ccc(S(=O)(=O)N2CCCCC2)cc1NC(=O)CCc1nc2ccccc2c(=O)[nH]1,0,-,0,28,0,0
CCOC(=O)c1ccc(NCCOC)c([N+](=O)[O-])c1,0,0,0,0,0,0
O=C(NN=Cc1ccccc1C(=O)O)c1ccc(NS(=O)(=O)c2cccs2)cc1,-,-,0,-,0,0
COc1ccc(Nc2nc(-c3sc(N)nc3C)cs2)cc1,0,68.3,0,0,0,0
O=C(OCC(=O)N1CCc2ccccc2C1)c1cccs1,0,65,0,0,0,0
O=C(c1cc2ccccc2o1)N1CCN(S(=O)(=O)c2c(F)cccc2F)CC1,-,-,0,-,33,0
CCCCOc1ccc(C2=NNC(=O)CC2)cc1,0,0,0,0,0,0
CC(=O)N1c2ccccc2C(=O)C1N1CCCCC1 (centres undefined),0,0,0,20.9,0,0
CSc1ncccc1C(=O)OCC(=O)NC1CCCC1,-,-,0,-,0,0
COc1cc(CN(CC2CCCO2)C(=O)c2ccco2)cc(OC)c1OC (centres undefined),0,0,0,0,0,0
CC1(C)CC(=O)C2=C(C1)OC(N)=C(C#N)C2c1ccccc1[N+](=O)[O-] (centres undefined),0,0,0,0,36,0
CC1CCC/C(=N\NC(=S)Nc2ccccc2)C1 (centres undefined),0,0,0,0,0,0
SMILES,TPT1 inhibitor,PHOSPHO1 inh,HNF4A DNA FP,Fh CTSL1 inh,CendR NRP1 mod,Rpn11 inh
COc1ccc(/[N+]([O-])=C/c2ccco2)cc1,-,-,0,-,0,0
COc1cc2oc(=O)ccc2cc1[C@@H](O)[C@@H]1OC(C)(C)OC1(C)C,-,-,0,-,27,0
Cc1[nH]oc(=O)c1N=Nc1ccc2[nH]c(=O)[nH]c2c1,0,-,0,0,0,0
CCCCCCC(=O)Nc1nc(C)c(-c2csc(Nc3cc(OC)ccc3OC)n2)s1,0,76.8,0,0,0,0
CCOc1ccc(C(C)=O)cc1CSc1nnc(-c2ccoc2C)n1N,0,75.3,0,0,0,0
CCNC(=O)C1(C)CCCN1Cc1cccc(C(F)(F)F)c1 (centres undefined),-,-,0,-,0,0
COc1ccc(CN2C(=O)CCC2(C)c2nnnn2-c2c(C)cccc2C)cc1 (centres undefined),-,-,0,-,23,-
O=c1[nH]c(CSc2ncc(C(F)(F)F)cc2Cl)nc2ccccc12,0,0,0,0,0,0
O=C(OCC(=O)N(CCc1ccccc1)Cc1ccccc1)c1ccccc1NCCO,0,0,0,0,0,0
Cc1sc(NC(=O)CCl)c(C(=O)c2ccccc2)c1C,0,0,0,53,0,0
N#CC1(NC(=O)COC(=O)c2cc([N+](=O)[O-])ccc2N2CCCC2)CCCCC1,0,-,0,18,0,0
Cc1ccc(C(=O)n2cnnc2N)cc1C,0,61,0,0,0,0
CN(Cc1ccc(Cl)cc1)C(CCc1ccccc1)C(=O)NC1CCCCC1 (centres undefined),-,-,0,-,19.6,0
COC(=O)c1ccc(NC(=S)NC2c3ccccc3CC2O)cc1 (centres undefined),0,0,0,0,0,0
CC(C)(C)c1nc(SCC(=O)NCc2ccco2)c2ccccc2n1,0,0,0,0,26.3,0
CCCCNC(=S)NNC(=O)C1=NN(c2cc(C)ccc2C)C(=O)CC1,0,0,0,0,0,0
O=C(CNC(=O)c1ccccc1)OC(C(=O)c1ccccc1)c1ccccc1 (centres undefined),0,0,0,18.1,0,0
CCOC(=O)/C(C#N)=C/c1cccc([N+](=O)[O-])c1,0,64,0,0,0,0
O=C(/C=C/c1ccccc1)NC(NC(=S)Nc1ccc(Cl)cc1Cl)C(Cl)(Cl)Cl (centres undefined),0,0,0,0,0,0
COc1cc(C(=O)NNC(=S)NC(=O)c2ccc(Cl)cc2)cc(OC)c1OC,0,69,0,0,0,0
NC(=O)COC(=O)c1ccc(S(=O)(=O)N2CCCCCC2)cc1,0,0,0,0,0,0
Cn1c2ccccc2c(=O)n2c(=O)c3ccccc3cc12,0,0,-,107.4,-,-
CCOc1ccccc1NC(=O)CSc1cn[nH]n1,0,-,0,0,0,0
Cc1ccc2oc(C(=O)NCC3CCOCC3)c(C)c2c1,0,0,0,0,25.6,0
